# The panel holds about 79,000 compounds, 15% with a hit somewhere; the sample as a whole holds those more often. Values without a mark were called inactive. Active and inactive are the calls of the source. No stated cut-off is given here; in the data, active means growth inhibition above about 70%; inactive means the rest.
# Experiments:
# [1] = NCI Yeast Anticancer Drug Screen. Data for the rad50 strain (AID 155);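 further: 0% = growth of vehicle-only cultures of the same strain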; settings: S. cerevisiae rad50 strain growth inhibition; at 50.0 µM; hits give high values
# Summary of the method: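 Compounds were tested on a yeast strain with an engineered DNA damage repair alteration; the reported value is growth inhibition normalised to vehicle treatment.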
# [2] = NCI Yeast Anticancer Drug Screen. Data for the mec2-1 strain (AID 157); settings: S. cerevisiae mec2-1 strain, at 50.0 µM, hits give high values
# Summary of the method: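 Readout is yeast growth inhibition, normalised to vehicle-treated controls, in the mec2-1 strain exposed to compound.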
# [3] = NCI Yeast Anticancer Drug Screen. Data for the sgs1 mgt1 strain (AID 161);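 further: 0% = growth of cultures given vehicle only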; settings: S. cerevisiae sgs1 mgt1 strain, at 50.0 µM, hits give high values
# Summary of the method: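 This yeast growth screen uses a strain with defined DNA-repair lesions; compound-treated growth is compared with vehicle-treated growth.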
# [4] = NCI Yeast Anticancer Drug Screen. Data for the cln2 rad14 strain (AID 165);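 further: 0% = growth equal to vehicle treated cultures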; settings: S. cerevisiae cln2 rad14 strain, at 50.0 µM, hits give high values
# Summary of the method: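 Relative to vehicle controls, growth inhibition of compound-treated cln2 rad14 yeast was recorded.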
# [5] = NCI Yeast Anticancer Drug Screen. Data for the bub3 strain (AID 167); settings: S. cerevisiae bub3 mutant strain, at 50.0 µM, hits give high values
# Summary of the method: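 Growth of a checkpoint-deficient yeast mutant is measured after compound exposure. Values represent inhibition relative to vehicle.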
# [6] = NCI Yeast Anticancer Drug Screen. Data for the mlh1 rad18 strain (AID 175); settings: S. cerevisiae mlh1 rad18 strain growth inhibition; at 50.0 µM; hits give high values
# Summary of the method: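 Test agents were incubated with a yeast strain of defined genotype (DNA damage repair defect). Inhibition of growth was derived by comparison with vehicle-exposed cultures.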
SMILES,growth inhibition [1],growth inhibition [2],growth inhibition [3],growth inhibition [4],growth inhibition [5],growth inhibition [6]
COC(=O)CC1C(=O)OC23CCC1C2(C)CCC1C3CCC2CC(OC(C)=O)CCC21C (configuration not stated),87.4% (active),89.3% (active),90.5% (active),82% (active),87.5% (active),87.9% (active)
C/C=C/C(=O)OCCC#N,-27.1%,-2.3%,3.7%,14.7%,-17.1%,-8.85%
CCC(SC)C(=O)N(C)c1ccccc1 (configuration not stated),-8.5%,-15.3%,1.25%,-10.3%,-13.1%,-3%
CC(C)(O)/C(=N/O)c1ccc(-c2ccccc2)cc1,-4.05%,-18.3%,0.35%,-16.1%,9.35%,10.8%
CCCc1cc2c3c(c(=O)oc2cc1O)CCCC3,94.8% (active),75.6% (active),92.5% (active),89% (active),92.7% (active),96.4% (active)
CCN1C(=O)CS/C1=N/NC(=O)C(O)(c1ccccc1)C1C=CC=CC1 (configuration not stated),-9.6%,-21.1%,2.6%,10.3%,0.25%,4.75%
CCOc1ccccc1NC(=O)CC(=O)N1N=C(C)C(N=Nc2ccccc2C(=O)O)C1=O (configuration not stated),18.1%,3.5%,1.6%,-2.3%,-3.35%,17.6%
CCOC(=O)c1ccc(NCc2ccc3nc(OC)c(OC)nc3c2)cc1,-5.7%,-20.5%,-13.7%,14.9%,6.85%,-19.4%
COc1ccc(SSc2ccc(OC)cc2)cc1,25.9%,-1.1%,12.2%,1.95%,6.2%,18.8%
CCC(CC(N)=O)C(C#N)(C#N)C(N)=O (configuration not stated),12.9%,5.05%,-4.05%,-2.85%,7.1%,3.95%
CC(=O)OC1CCC2(C)C(CCC3C2CCC2(C)C(C(C)=O)CCC32)C1 (configuration not stated),4.25%,-9.05%,2.35%,-11.9%,10.4%,14.9%
CCOC(=O)c1ccccc1[N+](=O)[O-],22.8%,23.4%,8.7%,-11.7%,6.7%,18.2%
C[C@@H](C1CC[C@H]2[C@@H]3[C@@H]4O[C@@H]4[C@@]4(O)CC=CC(=O)[C@]4(C)[C@H]3C[C@H](O)[C@]12C)[C@H]1C[C@]2(C)O[C@]2(C)C(=O)O1 (some centres not stated),1.35%,-3.25%,-2.9%,29.5%,2.65%,-48.6%
O=[N+]([O-])c1ccc(Nc2nc3ccccc3s2)cc1,6.75%,11.8%,-24.7%,-21.5%,5.75%,15.2%
CCCCCNC(=O)c1ccc([N+](=O)[O-])cc1,7.35%,-1.75%,3.75%,4.85%,-1%,13.9%
C(=C\C1OCCO1)/c1ccccc1,14.4%,0.45%,7.25%,-2.4%,18.1%,-3%
Cc1ccc(S(=O)(=O)C(=S)SCc2ccccc2)cc1,38.5%,37.8%,59%,19.6%,35.4%,33%
Cc1c(F)c(F)c(-c2c(F)c(F)c(C)c(F)c2F)c(F)c1F,5%,-35.2%,-17.3%,8.3%,-16.2%,0.1%
O=c1[nH]c(=O)n(C2CC(O)C(CO)O2)c2ncncc12 (configuration not stated),-0.85%,-0.3%,4.45%,2.15%,-10.1%,-57.1%

SMILES,growth inhibition [1],growth inhibition [2],growth inhibition [3],growth inhibition [4],growth inhibition [5],growth inhibition [6]
CC(C)CC(=O)CC(=O)C(C)(C)C.CC(C)CC(=O)CC(=O)C(C)(C)C.CC(C)CC(=O)CC(=O)C(C)(C)C.CC(C)CC(=O)CC(=O)C(C)(C)C.[Ce],3%,19%,55.4%,-16.1%,2.6%,47.1%
Cc1ccccc1NCC(C)O (configuration not stated),-3.05%,6.15%,-5.9%,-84.5%,-20.4%,-32%
Cc1ccc(S(=O)(=O)Nc2ccc(C(=O)Cl)cc2)cc1,4.8%,25.4%,23.5%,6.9%,27.4%,11.8%
O=C(c1ccccc1Br)C(F)(F)F,-2.6%,-19.5%,-18.4%,-17.5%,-43.9%,-3.8%
Nc1ccc(C(=O)c2ccccc2)cc1Cl,60.7%,35%,56.4%,6.75%,36.2%,36.1%
O=Cc1c(O)nc[nH]c1=O,-23.9%,-27.9%,-4.15%,6.75%,-13.4%,-7.7%
CC(C)C(NC(=O)CI)C(=O)Nc1ccc(C(=O)O)c(O)c1 (configuration not stated),24.2%,20.5%,5.7%,-11.6%,7.1%,24.1%
CC1=CC[C@@H](Br)C(C)(C)[C@]12CC[C@]1(C)O[C@@H]1C2,3.15%,-33.6%,-12.6%,2.55%,-23.6%,-13.6%
CC1(C)N=C(C(N)=O)c2ncn(CCCO)c2N1,-13.5%,-12.6%,-48.4%,23.2%,-0.35%,-6.8%
COC1/C=C/OC2(C)Oc3c(C)c(OC(C)=O)c4c(c3C2=O)C(=O)C=C(NC(=O)/C(C)=C\C=C\C(C)C(OC(C)=O)C(C)C(O)C(C)C(OC(C)=O)C1C)C4=O (configuration not stated),13.6%,20.7%,26.1%,21.6%,9.45%,42.9%
CN(C)Cc1c(C(O)(c2ccccc2)c2ccccc2)cc2ccccc2c1Cl,-12.8%,-15.3%,-25.6%,-3%,1.05%,-10.4%
CC1(C)S[C@@H]2[C@H](NC(=O)C3(N)CCCCC3)C(=O)N2[C@H]1C(=O)O,-11.8%,-29.1%,7.85%,-5.65%,-59.6%,-11.8%
Clc1ccccc1C=NCCN=Cc1ccccc1Cl,-1.75%,-14.8%,-3.5%,0.5%,3.4%,1.15%
c1ccc(C2SCCN2c2ccccc2)cc1 (configuration not stated),9.2%,-0.35%,-20.4%,9.95%,11.8%,-14.4%
CCCCNc1c(C(=O)N2CCCCC2)cnc2c1cnn2CC,-3.15%,1.8%,26.2%,-13.9%,46.8%,1.05%
O=[N+]([O-])c1ccc(C=Nc2ccccc2)cc1,41.1%,24.1%,30.9%,11.9%,1%,26.4%
CCCCCc1nc2c(c(=O)n(C)c(=O)n2C)n1C,14.2%,-9.35%,-1%,0%,6%,17.6%
CNC(=S)N(C)/N=C/c1ccccc1,10.3%,2.4%,-3.75%,-28.9%,-7.15%,3%
